Test results taken from PubChem BioAssay (NCI).
Several values for one entry are separate records, joined by “and”; a condition that tells them apart may be missing. Identical values can stand only once. The panel holds about 83,000 compounds, 20% with a hit somewhere; the sample as a whole holds those more often.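 Step 1: grow cells in 96-well plates. Step 2: add test compound at a single concentration. Step 3: incubate 48 h. Step 4: record percent growth.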 A number with no mark means an inactive call. Activity calls are given as the source filed them. The calls were made as follows: active = growth percent below 10; inactive = the rest.

These compounds were tested on MDA-MB-468 breast (assay: NCI-60 one-dose screen, 48 h (100 = growth as untreated, 0 = no growth, -100 = all killed)). Conditions: 10 µM unless noted.
Work on `CCOC(=O)[C@]1(Br)CC[C@@]1(Br)C(=O)OCC` yielded a growth of 44.9%. For `Cn1cc(-c2ccc3cc(-c4ccc(CC(=O)Nc5cc(C(C)(C)C)on5)cc4)cnc3c2)cn1`, the growth was 30.7%. For `OC1CSSC1Cn1cnc2c(Nc3ccc(OCc4cccc(F)c4)c(Cl)c3)ncnc21` (stereo not given), the growth was -53.2% (active). `CCN1c2ccccc2C(Cl)(c2ccc(N(C)C)cc2)c2ccccc21` was tested, and the growth was 86.6%. `Clc1ccc2c(NCCCn3cnc4c(N5CCCC5)nc(Cl)nc43)ccnc2c1` was tested, and the growth was 107%. `O=C1OCC2=C1C(c1cccc(C(F)(F)F)c1)c1cc3c(cc1N2CCO)CCC3` (stereo not given) was tested, and the growth was -1.26% (active). With `COc1ccc(C2C=C(c3ccc(Cl)c(Cl)c3)N=C3SC(C)=CN32)cc1OC` (stereo not given) the growth was 53.1%. `COc1ccc(-c2csc(NC(=O)CSc3nc(C)c(-c4ccccc4)n3Nc3ccccc3)n2)cc1` gave a growth of 91.3%. `O=C(NCCCN1CCC(N2CCCCC2)CC1)C1=Cc2cc(Br)ccc2OC1` was tested, and the growth was 45.6%. With `O=C1OC2(c3ccccc31)c1ccc(O)c(O)c1Oc1c2ccc(O)c1O` the growth was 96.8% and 113%. With `COc1cccc(C(=O)NCCCNc2cc(-c3cn(-c4ccccc4)nc3-c3cccc(OC)c3)ccn2)c1` the growth was 29.1%. `Cc1c(C(=O)NC(Cc2ccccc2)C(O)C(=O)NCc2ccc(F)cc2)[nH]c2ccccc2c1=O` (stereo not given) was tested, and the growth was 99.4%. `O=C1C2C3C=CC(O3)C2C(=O)N1Nc1ccccc1` (stereo not given) showed a growth of 105%. `CCOC(=O)c1c(N)sc2cc(O)ccc12` showed a growth of 131%. With `COc1ccc(O)c(-c2cc(-c3ccc(Cl)cc3)c(C#N)c(=O)[nH]2)c1` the growth was 78.8%. `O=C(N(c1ccccc1)c1ccccc1)n1ccc2nc(Cl)nc(Cl)c21` was tested, and the growth was -0.952% (active). For `COc1cc(CNC(=O)CCCC/C=C/C(C)C)ccc1O`, the growth was 94.6% and 98.5%. Compound `COc1ccc(/C(C)=C(\c2ccc(OCCN3CCOCC3)cc2)c2ccc(OC(=O)C3CCCCC3)cc2)cc1` has a growth of 116%. `Cc1ccc2cc3c(NC(=O)c4cccnc4)nn(C)c3nc2c1` showed a growth of 80.3%. Work on `CC(C)(C)n1cc(-c2ccnc(NCCNS(=O)(=O)c3ccccc3)c2)c(-c2cccc(O)c2)n1` yielded a growth of 11.1%. In the case of `COc1ccc2c(c1)OC1=C(C(=O)OC1)C2c1cc(OC)c2c(c1)OCO2` (stereo not given), the growth is reported as -7.16% (active). In the case of `Cc1ccccc1-c1cc(Cc2ccc(F)cc2)c(=O)[nH]n1`, the growth is reported as 109%. With `CCc1nc2cc(F)c(/C=C/C(=O)NO)cc2c(=O)n1CCc1ccccc1` the growth was 4.28% (active). `N#Cc1c(N)nc(Nc2nc3ccccc3[nH]2)nc1-c1ccc(Cl)cc1` was tested, and the growth was 111%. Compound `CC(=O)c1c(C)[nH]c(-c2nc3ccc(N4CCN(C)CC4)cc3[nH]2)c1-c1ccccc1` has a growth of 24.1%. `C=C1CC[C@@H]2[C@](C)(COC(C)=O)[C@H](OC(C)=O)CC[C@@]2(C)[C@@H]1CC(Nc1ccc(S(=O)(=O)Nc2nccs2)cc1)C1=CCOC1=O` (stereo not given in full) was tested, and the growth was -59.9% (active). Compound `COc1ccc(S(=O)(=O)N2CCN(C)CC2)cc1NC(=O)c1[nH]c(C)c2c1CCCCC2=O` has a growth of 39.8%. With `O=S(=O)(NCCNc1cc(-c2cn(-c3ccccc3)nc2-c2cccc(O)c2)ccn1)c1ccc(Cl)cc1` the growth was -24.6% (active). Compound `COC1(OC)C2(Cl)C=C(c3ccccc3)C1(Cl)C(Cl)=C2Cl` (stereo not given) has a growth of 108%. Work on `OCCSc1ccc(Cl)cc1` yielded a growth of 106%. `Cc1ccc(NC(=O)c2cc(-c3nc4ccccc4s3)c(=O)n(NS(=O)(=O)c3ccc(Cl)cc3)c2N)cc1` showed a growth of 109%. In the case of `CCCCCCCCCCCCCCCCCC1=NC(C)(C)CN1C(C)(C)CO`, the growth is reported as -100% (active). In the case of `O=C(OC[C@H]1O[C@H](OC(=O)c2cc(O)c(O)c(OC(=O)c3cc(O)c(O)c(O)c3)c2)[C@H](OC(=O)c2cc(O)c(O)c(OC(=O)c3cc(O)c(O)c(O)c3)c2)[C@@H](OC(=O)c2cc(O)c(O)c(OC(=O)c3cc(O)c(O)c(O)c3)c2)[C@@H]1OC(=O)c1cc(O)c(O)c(OC(=O)c2cc(O)c(O)c(O)c2)c1)c1cc(O)c(O)c(OC(=O)c2cc(O)c(O)c(O)c2)c1`, the growth is reported as 54.1%. Work on `COc1cc(C(=C2O[C@@H]([C@H]3COC(C)(C)O3)[C@H]3OC(C)(C)O[C@@H]23)c2cc(OC)c(OC)c(OC)c2)cc(OC)c1OC` yielded a growth of 106%. For `COc1ccc(Nc2ncc(C(N)=O)c(NCCCNC(=O)C3CCC3)n2)cc1`, the growth was 33.1%. Compound `Cc1csc(NC(c2ccccc2)c2c(C)nc3ccccn23)n1` (stereo not given) has a growth of 100%. Compound `Nc1nc2c(c(=O)[nH]1)C(c1ccc3c(c1)OCO3)C=C(C(=O)O)N2` (stereo not given) has a growth of 107%. `CC(C)(C)[Si](C)(C)OC1[C@@H](COC(=O)NC(=O)CCl)O[C@@H](n2cnc3c(N)ncnc32)[C@H]1O[Si](C)(C)C(C)(C)C` (stereo not given in full) was tested, and the growth was 65%. With `O=C1Nc2ccccc2/C1=C/c1c[nH]c2ccccc12` the growth was 44.4%. For `CCc1cc2c(cc1Cl)nc1c(=O)[nH]c(=O)nc-1n2CCOCC(C)(C)C`, the growth was 44.3%.
